Test systems include HCT-15 colon; HT29 colon; SNB-75 CNS; U251 CNS; PC-3 prostate; SK-MEL-5 melanoma; UACC-62 melanoma; LOX IMVI melanoma; SK-MEL-28 melanoma; SK-MEL-2 melanoma; EKVX NSCLC; SN12C renal; UO-31 renal; TK-10 renal; ACHN renal; CAKI-1 renal; A498 renal; HL-60(TB) leukemia; CCRF-CEM leukemia; SNB-19 CNS.
Test in all cases: NCI-60 one-dose screen, 48 h (100 = growth as untreated, 0 = no growth, -100 = all killed)
What all share (conditions): 10 µM unless noted

Among the data in PubChem BioAssay (NCI) are growth values, retold here.

Where “and” joins values, the source holds several entries; their conditions need not be identical. Equal entries are not always repeated. Compounds without any hit were thinned out: in the full panel of roughly 83,000, 20% have a hit.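 Step 1: grow cells in 96-well plates. Step 2: add test compound at a single concentration. Step 3: incubate 48 h. Step 4: record percent growth.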 Values without a mark were called inactive. Calls of active or inactive are those of the source. Rule for the calls: active = growth percent below 10; inactive = the rest.

For `C/C(=N/OC(=O)N(C)C)c1ccc(Cl)c(Cl)c1`, the growth is 107% with HCT-15 colon; 95.2% with HT29 colon; 116% with SNB-75 CNS; 105% in the assay with U251 CNS; 93.7% with PC-3 prostate; 99.3% with SK-MEL-5 melanoma. Besides, the growth in the assay with UACC-62 melanoma was 97.8%; in the assay with LOX IMVI melanoma, 99.2%; in the assay with SK-MEL-28 melanoma it was 105%; in the assay with SK-MEL-2 melanoma it was 111%; in the assay with EKVX NSCLC it was 123%; in the assay on SN12C renal, 95%. In addition, the growth with UO-31 renal was 94.7%; in the assay with TK-10 renal, 101%; in the assay with ACHN renal it was 112%; in the assay with CAKI-1 renal it was 102%; in the assay on A498 renal it was 99.6%; with HL-60(TB) leukemia, 112%. Further, the growth with CCRF-CEM leukemia was 98.2%.
Take `CN1CCC2(CC1)C(C#N)C(=O)NC(=O)C2C#N` (stereo not drawn): the growth in the assay on HCT-15 colon was 98.4%; in the assay on HT29 colon, 118%; with SNB-75 CNS, 76.4%; with SNB-19 CNS it was 99%; in the assay with PC-3 prostate it was 101%; with SK-MEL-5 melanoma, 102%. For the same molecule, the growth was 101% in the assay on UACC-62 melanoma; 100% in the assay on LOX IMVI melanoma; 95.1% with SK-MEL-28 melanoma; 113% in the assay on SK-MEL-2 melanoma; 91.9% in the assay on UO-31 renal; 125% with TK-10 renal. Besides, the growth in the assay with ACHN renal was 110%; with CAKI-1 renal, 92%; with A498 renal, 95.8%; in the assay on HL-60(TB) leukemia, 107%; in the assay with CCRF-CEM leukemia, 104%.
In the case of `CC(Oc1ccc(-c2ccccc2)cc1)C(=O)O` (stereo not drawn), the growth in the assay on HCT-15 colon is 108%; with HT29 colon, 103%; in the assay on SNB-75 CNS it was 91.6%; in the assay with SNB-19 CNS it was 97%; in the assay on U251 CNS, 97.4%; with PC-3 prostate it was 101%. Besides, the growth in the assay on SK-MEL-5 melanoma is 97%; in the assay on LOX IMVI melanoma, 104%; with SK-MEL-28 melanoma it was 110%; in the assay with SK-MEL-2 melanoma, 107%; with SN12C renal it was 104%; in the assay with UO-31 renal it was 91.8%. Besides, the growth is 104% in the assay with ACHN renal; 99.2% in the assay with CAKI-1 renal; 77.7% with A498 renal; 97.3% with HL-60(TB) leukemia; 98.4% in the assay on CCRF-CEM leukemia.
On to `Cc1c2ccncc2c(C)c2c1[nH]c1ccccc12`, for which the growth with HCT-15 colon is -40.3% (active); in the assay on HT29 colon, 2% (active); in the assay with SNB-75 CNS, -89% (active); in the assay on SNB-19 CNS, -84.8% (active); in the assay on U251 CNS it was -82.2% (active); in the assay with SK-MEL-5 melanoma, -97.7% (active). For the same molecule, the growth is 56.5% in the assay on UACC-62 melanoma; -77.6% (active) with LOX IMVI melanoma; -96.7% (active) in the assay on SK-MEL-28 melanoma; -85.8% (active) in the assay on SK-MEL-2 melanoma; -21.8% (active) with EKVX NSCLC; -75.8% (active) with SN12C renal. The growth was -82.1% (active) in the assay with UO-31 renal; -81.3% (active) in the assay on TK-10 renal; -92.3% (active) in the assay with ACHN renal; -90.7% (active) in the assay on CAKI-1 renal; -94.8% (active) in the assay on A498 renal; -45.1% (active) with HL-60(TB) leukemia.
As for `C[C@]12CC[C@H]3[C@@H](C[C@@H]4SC(Nc5cccc(F)c5)=N[C@@]45CC(=O)CC[C@]35C)[C@@H]1CCC2=O`, the growth was 6.88% (active) in the assay on HCT-15 colon; -3.32% (active) in the assay with HT29 colon; 18.7% in the assay on SNB-75 CNS; 15.7% with U251 CNS; 19.1% in the assay with PC-3 prostate; 32.1% in the assay on SK-MEL-5 melanoma. Also, the growth with UACC-62 melanoma was 37.5%; in the assay with LOX IMVI melanoma it was 6.22% (active); in the assay on SK-MEL-28 melanoma, 39.4%; with SK-MEL-2 melanoma it was 21.8%; with EKVX NSCLC it was 46.4%; in the assay with SN12C renal, 28.5%. The growth with UO-31 renal is -26.9% (active); in the assay with TK-10 renal, 20.3%; with ACHN renal it was 1.56% (active); with CAKI-1 renal it was 50.5%; with A498 renal it was 22.9%; in the assay with HL-60(TB) leukemia, 8.58% (active). Further, in the assay on CCRF-CEM leukemia, the growth was 4.95% (active).
In the case of `C/C=C(/C)C(=O)O[C@H]1CC[C@@]2(C)[C@@H]3CC[C@H]4[C@]5(O)C[C@H](O)[C@@]6(O)[C@@H](CN7C[C@@H](C)CC[C@H]7[C@@]6(C)O)[C@]5(O)C[C@@]42O[C@@]13O`, the growth with HCT-15 colon is 98.4%; with HT29 colon, 92.4%; in the assay on SNB-75 CNS, 79.9%; in the assay with SNB-19 CNS, 112%; in the assay with U251 CNS, 103%; in the assay with SK-MEL-5 melanoma, 102%. The growth in the assay with UACC-62 melanoma is 127%; in the assay with LOX IMVI melanoma it was 104%; with SK-MEL-28 melanoma, 124%; in the assay on EKVX NSCLC it was 107%; in the assay on TK-10 renal, 125%; in the assay on ACHN renal it was 113%. Also, the growth in the assay on CAKI-1 renal was 103%; in the assay on A498 renal, 127%; with HL-60(TB) leukemia it was 128%; with CCRF-CEM leukemia, 106%.
`Cc1cc[n+](CCc2ccccc2)cc1`: the growth with HCT-15 colon is 109% and 106%; in the assay on HT29 colon it was 98.4% and 92.6%; in the assay with SNB-75 CNS, 96.3% and 84.1%; in the assay with SNB-19 CNS it was 102% and 106%; in the assay with PC-3 prostate, 101%; in the assay with UACC-62 melanoma it was 102% and 116%. The growth in the assay with SK-MEL-28 melanoma was 103% and 101%; with SN12C renal, 102% and 105%; with TK-10 renal it was 91.8% and 106%; in the assay on ACHN renal, 103%; with CAKI-1 renal it was 97% and 98.7%; in the assay on HL-60(TB) leukemia, 97.8% and 95.8%. Also, the growth in the assay on CCRF-CEM leukemia is 101%.
Take `CC[C@H](CC[C@@H](C)[C@H]1CC[C@H]2[C@@H]3CC[C@H]4C[C@]5(CC[C@]4(C)[C@H]3CC[C@]12C)OO[C@](C)(C(F)(F)F)O5)C(C)C`: the growth in the assay with HCT-15 colon was 97%; in the assay on HT29 colon it was 102%; in the assay on SNB-75 CNS, 66.7%; in the assay with U251 CNS, 100%; in the assay on PC-3 prostate it was 94.2%; in the assay with SK-MEL-5 melanoma, 99.4%. For the same molecule, the growth in the assay with UACC-62 melanoma was 83.2%; in the assay with LOX IMVI melanoma, 92.9%; in the assay with SK-MEL-28 melanoma it was 89.9%; in the assay on SK-MEL-2 melanoma, 101%; in the assay with EKVX NSCLC, 96.2%; with SN12C renal, 81.2%. For the same molecule, the growth in the assay with UO-31 renal was 78.8%; with TK-10 renal, 109%; in the assay with ACHN renal, 98.7%; in the assay with CAKI-1 renal, 81.7%; in the assay with A498 renal, 97.3%; with HL-60(TB) leukemia it was 106%. Also, the growth with CCRF-CEM leukemia is 100%.
